Data published in PubChem BioAssay (EPA / NIEHS).
Records with an inconclusive call do not appear. Calls of active or inactive are those of the source. How the source made its calls, unless noted: active means hit-call score of the fitted dose curve at least 0.9, where 1 is the maximum; inactive means score below 0.9.

What was measured:
[1] = ACEA_ER_80hr: ACEA Biosciences xCELLigence Real-Time Cell Analysis on Estrogen Receptor Agonism for Proliferation (AID 2282667; active means hit-call score of the fitted dose curve at least 0.9, where 1 is the maximum); details: T47D proliferation, impedance (xCELLigence), 80 h
How it was run: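 Real-time impedance growth kinetics of human T-47D breast cells read 80 h after dosing, gain-of-signal fitted relative to DMSO. Compounds: 1:4 serial series, top final concentration 100 uM, n = 2.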

[2] = ATG_CRE_CIS: Attagene CIS-FACTORIAL HepG2 Assay for human cAMP Responsive Element (CRE) binding protein 3 (AID 2282926); details: HepG2 CRE cis-reporter, Attagene multiplexed mRNA; actives raise or lower the signal
How it was run: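 Multiplexed transcription-unit reporters transfected into HepG2; 24 h dosing; RT-PCR/capillary electrophoresis fluorescence read-out; bidirectional fit vs DMSO.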

[3] = target: CCAAT/enhancer-binding protein beta (Homo sapiens) (UniProt P17676); assay: ATG_C_EBP_CIS: Attagene CIS-FACTORIAL HepG2 Assay for human CCAAT/Enhancer Binding Protein (C/EBP) beta (AID 2282927); details: HepG2 Attagene cis-factorial transcription factor reporter; actives raise or lower the signal
CCAAT/enhancer-binding protein beta (Homo sapiens), sequence (P17676 whole entry, looked up, the tested form may be a part): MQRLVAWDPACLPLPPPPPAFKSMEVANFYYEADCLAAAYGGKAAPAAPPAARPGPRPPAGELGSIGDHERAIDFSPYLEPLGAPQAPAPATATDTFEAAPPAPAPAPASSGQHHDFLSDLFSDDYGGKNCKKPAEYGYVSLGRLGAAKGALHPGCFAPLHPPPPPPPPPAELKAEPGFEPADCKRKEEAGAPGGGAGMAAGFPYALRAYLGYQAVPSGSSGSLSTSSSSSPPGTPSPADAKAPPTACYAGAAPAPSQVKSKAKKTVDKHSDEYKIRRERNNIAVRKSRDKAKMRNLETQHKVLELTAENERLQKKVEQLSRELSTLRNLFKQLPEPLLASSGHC
How it was run: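 Endogenous C/EBPb-driven reporter transcripts measured in transfected human HepG2 cells at 24 h via RT-PCR and capillary electrophoresis of labelled fragments. Activity fitted in both directions relative to DMSO baseline.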

[4] = ATG_CMV_CIS: Attagene CIS-FACTORIAL HepG2 Assay for human CMV (Internal Marker) (AID 2282928); details: HepG2 CMV promoter reporter, transcription factor profiling; actives raise or lower the signal;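 further: endpoint acts as a background internal control marker rather than a target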
How it was run: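 After transient transfection of HepG2 with reporter transcription units driven by cis-regulatory promoters, cells receive test chemical for 24 h. Labeled reporter amplicons, digested with HpaI, are sized and quantified by capillary electrophoresis against DMSO.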

[5] = ATG_DR4_LXR_CIS: Attagene CIS-FACTORIAL HepG2 Assay for human Liver X Receptor (LXR), DR4 submotif (AID 2282929); details: HepG2 Attagene DR4 cis-reporter, mRNA transcription; actives raise or lower the signal
How it was run: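 Measures endogenous transcription factor activity via a DR4-driven reporter transcript in human HepG2 cells. Compounds incubated 24 h; mRNA quantified by RT-PCR and capillary electrophoresis, analysed as gain or loss of signal versus DMSO.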

[6] = target: Aryl hydrocarbon receptor (Homo sapiens) (UniProt P35869); assay: ATG_Ahr_CIS: Attagene CIS-FACTORIAL HepG2 Assay for human Aryl Hydrocarbon Receptor (Ahr) (AID 2282930); details: HepG2 AhR cis-factorial reporter transcription; actives raise or lower the signal
Aryl hydrocarbon receptor (Homo sapiens), sequence (P35869 whole entry, looked up): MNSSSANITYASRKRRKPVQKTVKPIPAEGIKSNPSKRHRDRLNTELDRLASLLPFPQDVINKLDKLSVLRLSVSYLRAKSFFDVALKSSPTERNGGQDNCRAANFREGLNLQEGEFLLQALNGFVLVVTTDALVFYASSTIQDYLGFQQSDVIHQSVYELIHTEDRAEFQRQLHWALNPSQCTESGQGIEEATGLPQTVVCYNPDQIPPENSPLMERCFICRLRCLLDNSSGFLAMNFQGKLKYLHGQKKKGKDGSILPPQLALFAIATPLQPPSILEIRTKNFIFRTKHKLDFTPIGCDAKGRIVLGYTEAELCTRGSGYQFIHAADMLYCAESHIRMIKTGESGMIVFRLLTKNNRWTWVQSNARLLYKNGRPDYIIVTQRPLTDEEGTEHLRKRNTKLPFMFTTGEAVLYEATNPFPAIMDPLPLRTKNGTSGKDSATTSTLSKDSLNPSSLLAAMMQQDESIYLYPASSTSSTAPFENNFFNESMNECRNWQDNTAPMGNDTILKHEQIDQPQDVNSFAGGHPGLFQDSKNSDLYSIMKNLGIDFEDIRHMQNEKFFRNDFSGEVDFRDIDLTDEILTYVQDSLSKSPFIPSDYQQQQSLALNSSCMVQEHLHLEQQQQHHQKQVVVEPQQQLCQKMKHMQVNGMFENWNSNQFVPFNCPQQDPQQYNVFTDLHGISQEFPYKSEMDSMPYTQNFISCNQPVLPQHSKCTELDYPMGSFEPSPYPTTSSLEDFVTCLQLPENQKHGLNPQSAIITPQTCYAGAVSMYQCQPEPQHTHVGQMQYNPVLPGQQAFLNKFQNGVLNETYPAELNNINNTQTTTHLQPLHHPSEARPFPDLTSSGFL
How it was run: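 Reporter mRNA levels, quantified by RT-PCR and fluorescent capillary electrophoresis, reflect endogenous AhR transcriptional activity in HepG2 cells carrying transfected cis-promoter reporter constructs. Readout at 24 h post-dose; gain or loss fitted against DMSO baseline.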

[7] = ATG_AP_1_CIS: Attagene CIS-FACTORIAL HepG2 Assay for human Activator Protein 1 (AP-1) (AID 2282931); details: HepG2 Attagene cis-factorial AP-1 reporter mRNA; actives raise or lower the signal
How it was run: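 Bidirectional concentration-response fitting against DMSO controls. Underlying signal: reporter mRNA from cis-promoter constructs in transiently transfected HepG2, measured after 24 h by RT-PCR and capillary electrophoresis.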

[8] = ATG_AP_2_CIS: Attagene CIS-FACTORIAL HepG2 Assay for human Activator Protein 2 (AP-2) (AID 2282932); details: HepG2 AP-2 cis-reporter, Attagene transcription factor profiling; actives raise or lower the signal
How it was run: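 HepG2, transient MRTU transfection, cis-regulated reporters; 24 h compound exposure; RNA isolated, RT-PCR, 6-FAM labelling, HpaI digest, CE fluorescence. DMSO = negative control/baseline, bidirectional fit.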

[9] = ATG_BRE_CIS: Attagene CIS-FACTORIAL HepG2 Assay for human Bone Morphogenetic Protein (BMP) Response Element (BRE) (AID 2282933); details: HepG2 BMP response element reporter, Attagene transcription factor profiling; actives raise or lower the signal
How it was run: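 Endogenous transcription factor activity read in transiently transfected HepG2 cells after 24 h chemical exposure. Bidirectional curve fitting against DMSO; readout is reporter transcript level by RT-PCR with capillary electrophoresis of labelled products.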

[10] = target: Retinoic acid receptor alpha (Homo sapiens) (UniProt P10276); assay: ATG_DR5_RAR_CIS: Attagene CIS-FACTORIAL HepG2 Assay for human Retinoic Acid Receptor Alpha (RARE), DR5 submotif (AID 2282934); details: HepG2 Attagene cis-factorial RARE DR5 reporter, mRNA; actives raise or lower the signal
Retinoic acid receptor alpha (Homo sapiens), sequence (P10276 whole entry, looked up): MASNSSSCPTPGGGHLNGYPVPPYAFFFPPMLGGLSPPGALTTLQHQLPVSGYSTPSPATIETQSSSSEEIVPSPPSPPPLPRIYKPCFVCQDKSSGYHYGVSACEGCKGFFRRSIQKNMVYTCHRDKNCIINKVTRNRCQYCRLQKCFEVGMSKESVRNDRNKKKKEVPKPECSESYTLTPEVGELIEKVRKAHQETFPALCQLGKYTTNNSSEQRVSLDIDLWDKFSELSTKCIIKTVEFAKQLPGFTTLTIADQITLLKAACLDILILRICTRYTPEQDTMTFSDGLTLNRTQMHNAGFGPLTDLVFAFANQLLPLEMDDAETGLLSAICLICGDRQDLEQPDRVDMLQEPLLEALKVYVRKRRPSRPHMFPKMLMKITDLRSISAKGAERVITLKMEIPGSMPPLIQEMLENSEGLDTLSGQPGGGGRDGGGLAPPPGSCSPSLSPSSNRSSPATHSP
How it was run: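 Reporter transcripts from a DR5-regulated unit, measured via RT-PCR plus capillary electrophoresis, reflect endogenous RAR activity in transiently transfected human HepG2 liver cells. Exposure lasted 24 h; gain or loss of signal scored against DMSO.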

[11] = target: Transcription factor E2F1 (Homo sapiens) (UniProt Q01094); assay: ATG_E2F_CIS: Attagene CIS-FACTORIAL HepG2 Assay for human E2F Transcription Factor 1 (AID 2282935); details: HepG2 Attagene cis-reporter, E2F reporter RNA transcripts; actives raise or lower the signal
Transcription factor E2F1 (Homo sapiens), sequence (Q01094 whole entry, looked up): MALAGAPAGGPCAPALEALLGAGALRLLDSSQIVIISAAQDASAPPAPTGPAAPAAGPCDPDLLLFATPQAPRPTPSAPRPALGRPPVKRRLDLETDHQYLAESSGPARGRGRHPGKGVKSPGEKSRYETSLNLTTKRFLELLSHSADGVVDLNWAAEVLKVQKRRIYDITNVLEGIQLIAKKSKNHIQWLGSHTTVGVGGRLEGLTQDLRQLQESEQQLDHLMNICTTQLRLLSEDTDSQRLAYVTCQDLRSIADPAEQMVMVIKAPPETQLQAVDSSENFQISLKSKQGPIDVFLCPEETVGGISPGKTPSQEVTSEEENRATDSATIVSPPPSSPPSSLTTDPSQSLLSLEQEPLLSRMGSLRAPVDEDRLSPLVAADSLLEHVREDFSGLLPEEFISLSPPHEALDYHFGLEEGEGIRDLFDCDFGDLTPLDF
How it was run: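 Cis-element reporter mRNA induction in transiently transfected HepG2, 24 h exposure. Activity fitted in both directions relative to DMSO negative control.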

[12] = ATG_E_Box_CIS: Attagene CIS-FACTORIAL HepG2 Assay for human Enhancer Box (E-box) (AID 2282936); details: HepG2 E-box cis-reporter transcription, actives raise or lower the signal
How it was run: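 Cells: HepG2 (human liver), transient MRTU transfection. Exposure 24 h. RNA → oligo(dT) RT → PCR → 6-FAM label → HpaI → CE. Activity fitted both directions relative to DMSO.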

[13] = ATG_M_61_CIS: Attagene CIS-FACTORIAL HepG2 Assay for M61 Transcription Factor (Internal Marker) (AID 2282937); details: HepG2 Attagene CIS-FACTORIAL M61 internal marker reporter; actives raise or lower the signal
How it was run: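 Fluorescence from labelled cDNA fragments, separated by capillary electrophoresis, quantifies reporter induction. HepG2 cells bearing transiently transfected cis-promoter MRTUs were incubated with test chemical for 24 h; DMSO defined baseline for gain/loss fitting.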

[14] = ATG_EGR_CIS: Attagene CIS-FACTORIAL HepG2 Assay for human Early Growth Response 1 (EGR1) (AID 2282938); details: HepG2 Attagene CIS-FACTORIAL EGR reporter mRNA; actives raise or lower the signal
How it was run: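 Cell-based multiplex transcription assay: HepG2 carrying transfected cis-element reporter units, 24 h chemical treatment. Fluorescence from capillary electrophoresis of RT-PCR products gives mRNA levels; fitting is bidirectional relative to DMSO.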

[15] = ATG_M_19_CIS: Attagene CIS-FACTORIAL HepG2 Assay for M19 Transcription Factor (Internal Marker) (AID 2282939); details: HepG2 Attagene CIS-FACTORIAL M19 internal marker reporter; actives raise or lower the signal
How it was run: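 Internal marker readout, fitted in both directions against DMSO, from HepG2 cells carrying transfected cis-element reporter constructs; RT-PCR and capillary electrophoresis of reporter mRNA after 24 h exposure.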

[16] = ATG_ERE_CIS: Attagene CIS-FACTORIAL HepG2 Assay for Estrogen Response Element (ERE) (AID 2282940); details: HepG2 ERE cis-reporter, Attagene RNA transcript; actives raise or lower the signal
How it was run: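 After 24 h compound treatment, RNA from transfected HepG2 cells was reverse-transcribed, reporter cDNA PCR-amplified, FAM-labelled, HpaI-cut and resolved by capillary electrophoresis. ERE-driven cis reporter transcripts reflect endogenous factors; gain or loss scored against DMSO.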

[17] = ATG_Ets_CIS: Attagene CIS-FACTORIAL HepG2 Assay for human Erythroblast Transformation Specific (ETS) (AID 2282941); details: HepG2 ETS cis-reporter transcription, actives raise or lower the signal
How it was run: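 Human HepG2 hepatoma cells were transiently transfected with promoter-driven reporter constructs and treated for 24 hours. Reporter transcripts were quantified by RT-PCR with fluorescent primer extension; bidirectional curve fitting used DMSO as reference.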

[18] = target: Hepatocyte nuclear factor 3-beta (Homo sapiens) (UniProt Q9Y261); assay: ATG_FoxA2_CIS: Attagene CIS-FACTORIAL HepG2 Assay for human Forkhead box A2 (FOXA2) (AID 2282942); details: HepG2 cis-reporter transcription factor activity, 24 h; actives raise or lower the signal
Hepatocyte nuclear factor 3-beta (Homo sapiens), sequence (Q9Y261 whole entry, looked up): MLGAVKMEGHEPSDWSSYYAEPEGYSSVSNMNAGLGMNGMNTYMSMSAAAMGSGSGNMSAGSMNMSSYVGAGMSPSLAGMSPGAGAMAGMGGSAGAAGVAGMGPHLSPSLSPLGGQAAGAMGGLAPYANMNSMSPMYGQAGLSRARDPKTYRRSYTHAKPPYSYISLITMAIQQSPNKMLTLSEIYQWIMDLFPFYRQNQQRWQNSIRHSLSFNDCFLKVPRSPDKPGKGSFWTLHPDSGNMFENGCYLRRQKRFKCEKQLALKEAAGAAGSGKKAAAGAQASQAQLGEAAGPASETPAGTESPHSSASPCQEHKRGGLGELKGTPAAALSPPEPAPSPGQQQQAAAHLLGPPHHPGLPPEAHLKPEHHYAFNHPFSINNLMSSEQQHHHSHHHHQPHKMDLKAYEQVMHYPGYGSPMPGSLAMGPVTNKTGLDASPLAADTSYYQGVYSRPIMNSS
How it was run: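 In transiently transfected human HepG2 cells, promoter-driven reporter mRNA levels after 24 h chemical exposure are determined via RT-PCR with capillary electrophoresis. DMSO serves as baseline for bidirectional fitting.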

[19] = ATG_GATA_CIS: Attagene CIS-FACTORIAL HepG2 Assay for human GATA Binding Protein (AID 2282944); details: HepG2 GATA cis-element reporter, Attagene multiplex mRNA; actives raise or lower the signal
How it was run: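 Reporter transcripts from a GATA cis-regulated unit, among multiplexed reporters in transfected HepG2 cells, were measured by RT-PCR with capillary electrophoresis after 24 h dosing. Induction or loss scored relative to DMSO.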

[20] = ATG_FoxO_CIS: Attagene CIS-FACTORIAL HepG2 Assay for human Forkhead box O (FoxO) (AID 2282943); details: HepG2 Attagene cis-reporter, FoxO element, mRNA; actives raise or lower the signal
How it was run: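 Endogenous transcription factor activity read from multiplexed cis-promoter reporter transcripts in transiently transfected HepG2, 24 h after dosing. Reporter RNA measured via RT-PCR plus capillary electrophoresis of FAM-labeled products; gain or loss relative to DMSO.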

Measured: AC50

Cc1cc(C)c(O)c(C(C)(C)C)c1
inactive: [1] | [2] | [3] | [5] | [6] | [7] | [8] | [9] | [10] | [11] | [12] | [13] | [14] | [15] | [16] | [17] | [18] | [19]
active: [4] 100 µM

CCN(CCO)S(=O)(=O)C(F)(F)C(F)(F)C(F)(F)C(F)(F)C(F)(F)C(F)(F)C(F)(F)C(F)(F)F
active: [2] 28.9 µM
inactive: [1] | [3] | [4] | [5] | [6] | [7] | [8] | [9] | [10] | [11] | [12] | [13] | [14] | [15] | [16] | [17] | [18] | [20] | [19]

c1ccc(C[P+](c2ccccc2)(c2ccccc2)c2ccccc2)cc1
active: [1] 0.132 µM | [5] 100 µM | [9] 10.7 µM
inactive: [2] | [3] | [4] | [6] | [7] | [8] | [10] | [11] | [12] | [13] | [14] | [15] | [16] | [17] | [18] | [19]
